Results from PubChem BioAssay AID2650 (Broad Institute, 2010).
Among all 320,000 compounds or so, about 320 (0.1%) were called active.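 The calls were made as follows: active = more than half of replicates show inhibition above 20%; inconclusive = some but at most half of replicates above 20% inhibition; inactive = no replicate shows inhibition above 20%.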 The sample as a whole holds a higher share of actives than the screen did.

Each compound was assayed against Glycogen synthase kinase-3 alpha (Homo sapiens) (UniProt P49840) (assay: blockers of GSK3A enzyme activity – biochemical, luminescence, cell-free homogeneous, HTS, primary screen (AID 2650;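 also: GST-tagged GSK-3 alpha with peptide substrate and 25 µM ATP; 0% = DMSO neutral wells and 100% = GW8510 positive control wells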)). Settings: GSK-3 alpha kinase, ADP-Glo luminescence, 60 min; at 10 µM; stronger effect = higher value.
Chain of Glycogen synthase kinase-3 alpha (Homo sapiens) (P49840 whole entry, looked up): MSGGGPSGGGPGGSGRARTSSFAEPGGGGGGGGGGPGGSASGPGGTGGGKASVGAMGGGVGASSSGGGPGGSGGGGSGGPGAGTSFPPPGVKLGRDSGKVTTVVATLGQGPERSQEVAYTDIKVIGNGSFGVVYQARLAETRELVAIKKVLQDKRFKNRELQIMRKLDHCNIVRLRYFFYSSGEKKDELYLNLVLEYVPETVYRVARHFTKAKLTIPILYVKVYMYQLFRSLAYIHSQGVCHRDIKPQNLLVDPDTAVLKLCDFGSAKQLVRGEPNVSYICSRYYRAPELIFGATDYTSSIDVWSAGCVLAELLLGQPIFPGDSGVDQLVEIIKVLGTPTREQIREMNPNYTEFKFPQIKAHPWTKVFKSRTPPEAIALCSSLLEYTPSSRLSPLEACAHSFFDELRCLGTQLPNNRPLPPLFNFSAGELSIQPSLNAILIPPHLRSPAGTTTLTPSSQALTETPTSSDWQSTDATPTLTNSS

inhibition, active:
Nc1nonc1-n1nnc(C(=O)N/N=C\c2ccncc2)c1CN1CCCCC1 107%
OCCCNc1nccc(-c2cc(Nc3cccc(Cl)c3)ncn2)n1 89.3%

inhibition, inactive:
O=C1CN(C(=O)COC(=O)/C=C/c2ccc(F)cc2)c2ccccc2N1 -0.211%
CCCNC(=S)N1CCC(NC(=O)C23CC4CC(CC(C4)C2)C3)CC1 -1.14%
C=CCC[C@H](Cc1ccc(F)cc1)C(=O)OC[C@@H](NC(=O)[C@@H](CC=C)CC(=O)N[C@H](CO)Cc1ccccc1)C(C)(C)C -1.79%
CCOc1ccc(CCNC(=O)C(CC)n2nc(C)n3c(cc4sccc43)c2=O)cc1OCC (centres undefined) 8.43%
COc1ccccc1CNC(=O)Cn1c(=O)oc2cc(Cl)ccc21 -2.27%
COc1cc(OC)cc(-c2cc3ccc(F)cc3cn2)c1 -0.558%
Cc1ccccc1C(=O)N1CCC(C(=O)Oc2ccc(C#N)cc2)CC1 3.01%
CCn1c(SC(C)C(=O)Nc2ccc(N3CCOCC3)cc2)nnc1-c1ccco1 (centres undefined) -7.92%
COC(=O)C1=C[C@@H](C(=O)OC)[C@@H]2C3=C(C(=O)[C@]2(C)NC(=O)c2ccccc2)[C@H](C)n2c(=O)n(C)c(=O)n2[C@@H]3C1 -1.38%
CCN(CC)CCCNC(=O)CCn1nc(-c2ccc(Cl)cc2)ccc1=O -1.8%
OCCCNc1nc(-c2ccccc2)c2cc(Cl)ccc2n1 1.49%
COc1ccc(/C=C/C(=O)OCC(=O)NC2CCCCCC2)cc1OC -0.779%
CC(C)CCNC(=O)c1ccc2c(Cl)c3c(nc2c1)CCC3 1.16%
CCCN1C2=C(C(=O)CCC2)C(c2ccc(O)c(Br)c2)C2=C1CCCC2=O 0.35%
Cc1cc(C)cc(N(CCC#N)C(=O)CN2C(=O)NC3(CCCC3)C2=O)c1 -1.84%
Brc1ccc(/C=N/N2CCN(C3c4ccccc4-c4ccccc43)CC2)s1 -1%
CCCCCN(C(=O)NC(=O)Nc1ccccc1OC)S(C)(=O)=O -0.679%
CCC(C)NCCOCCOc1ccc(Br)cc1C (centres undefined) -0.652%
FC(F)(F)COc1nc(N2CCCCC2)nc(N2CCNCC2)n1 -3.54%
O=C(NCc1cccs1)c1ccc(CS(=O)Cc2ccccc2Cl)o1 (centres undefined) 2.9%
Nc1nonc1-n1nnc(C(=O)N/N=C/c2ccccc2O)c1CN1CCCC1 49.8%
O=C(OCC1OC(Oc2ccc(O)cc2)C(O)C(O)C1O)c1ccccc1 (centres undefined) 19.4%
COCCCn1c(Cc2csc(Nc3cccc(Cl)c3)n2)nnc1SCC(=O)OC1CCCCC1 1.8%
COc1ccc(S(=O)(=O)N2CCN(C(C)C(=O)Nc3ccc(C(C)C)cc3)CC2)cc1 (centres undefined) 1.33%
CC(=O)c1cccc(OCC(=O)OCC(=O)Nc2cc(S(=O)(=O)N3CCCCC3)ccc2C)c1 2.43%
O=C(c1ccc(N2CCOCC2)c([N+](=O)[O-])c1)N1CCN(c2ccccc2F)CC1 -2.69%
O=C(O)C1CCCN(CCC=C(c2ccccc2)c2ccccc2)C1 (centres undefined) -1.79%
CCc1ccccc1NC(=O)CSc1nnc(-c2ccncc2)o1 0.246%
CN(C)C(=O)CCC(=O)N1CCCCC1C(=O)Nc1ccc(Oc2ccccc2F)cc1 (centres undefined) -0.0266%
CC(C)(C)c1nc(NCC2CCCO2)c2nnn(Cc3ccccc3)c2n1 (centres undefined) -0.49%
O=C(OCC(=O)N1CCOCC1)c1ccc(N2CCOCC2)c([N+](=O)[O-])c1 1.5%
Cc1cc(C)n(Cc2cnc(N3CCOCC3)s2)n1 -2.61%
NC1=NC[C@@H](Cc2ccc(O)cc2)N1CC1CCCCC1 1.17%
O=C1c2ccccc2C2=Nc3ccccc3SC(c3ccccc3F)C12 (centres undefined) -0.696%
Cc1ccc(NS(=O)(=O)c2cn(C)c(=O)n(C)c2=O)c(C)c1 -0.792%
CCCCN(CCCC)CCC(O)c1cc2c(Cl)cc(Cl)cc2c2cc(C(F)(F)F)ccc12 (centres undefined) -3.02%
O=C(NCc1nnc(SCC(=O)N2CCC(Cc3ccccc3)CC2)o1)c1ccco1 -0.692%
CN(CC1CCCN(CCc2cccc(C(F)(F)F)c2)C1)C(=O)c1ccc2nc[nH]c2c1 (centres undefined) 2.9%
O=C(c1ccccc1F)N(Cc1ccccc1)Cc1ccccc1 0.121%
Cc1ccc(N2C(=O)CC(N3CCSCC3)C2=O)c(C)c1 (centres undefined) -1.07%
CC1CCCN(C(=O)CN2C(=O)c3ccccc3S2(=O)=O)C1 (centres undefined) -0.713%
Cc1ccc(NC(=O)CN(C)C(=O)c2ccc(Cl)c(S(=O)(=O)NCc3ccco3)c2)cc1 -2.08%
O=C(c1ccncc1)N1CCN(S(=O)(=O)c2cc(C(F)(F)F)cc(C(F)(F)F)c2)CC1 -4.58%
COCCNC(=S)N(CCc1c(C)[nH]c2ccc(C)cc12)Cc1cccnc1 -0.86%
COc1ccc(-n2c(=S)[nH]c3sc4c(c3c2=O)CCc2ccccc2-4)cc1 -1.96%
CC(c1ccco1)N(C(=O)c1ccc(S(=O)(=O)N2CCCCC2)cc1)c1ccccn1 (centres undefined) -1.32%
c1ccc(-n2nc3ccccc3n2)cc1 -1.52%
NNC(=O)c1nnn(-c2nonc2N)c1CN1CCCC1 23.2%
Cc1ccc(N(Cc2ccccc2O)C(=O)c2ccccc2F)cc1 0.374%
COc1ccc(Cn2c(O)c(/C=C3/C=CC=N3)c(=O)[nH]c2=O)cc1 0.739%
CC(Sc1nc2cc(Cl)ccc2s1)C(=O)Nc1ccc2c(c1)OCO2 (centres undefined) -2.34%
COC(=O)C(C)Oc1ccc2c(c1)O/C(=C\c1cccc(Br)c1)C2=O (centres undefined) -0.218%
O=C(CSc1nc2ccccc2c(=O)n1Cc1ccc(F)cc1)NCC1CCCO1 (centres undefined) -2.48%
O=C(NCCCN1CCCC1=O)C(=O)NCC1OCCN1S(=O)(=O)c1ccc(Br)cc1 (centres undefined) -1.8%
CC[C@H](C)C(=O)N[C@H]1CCCN1C(=O)/C=C/c1ccccc1 -0.364%
COC(=O)c1ccc(C23CC4(C2)[C@H](CN(Cc2cccnc2)[C@@H]4c2ccccc2)C3c2ccc(Cl)nc2)cc1 (some centres undefined) -1.59%
Cc1cccn2c(=O)nc(SCC(=O)NCc3ccccc3Cl)nc12 -2.07%
